Assay outcomes as filed in PubChem.
This is one part of a sample in which hits are shown more often than they occur.
IDE exosite inh – exo-site inhibitors of human insulin-degrading enzyme; purified IDE, FL-6b probe fluorescence polarization; stronger effect = lower value; P14735; z-score at 20 µM; hit rate 6.3% among 17,000;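 active = z-score of -3 or lower, meaning strong loss of probe binding signal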;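 also: His-tagged human IDE residues 42-1019 made in E. coli with 30 nM FL-6b probe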
Numbers without * were called inactive; ! = not active in a repeat.

SMILES	IDE exosite inh
O=C(CC1CC1)N1CC(=O)N2[C@H](CO)[C@@H](c3ccc(C#Cc4ccc(F)cc4)cc3)[C@H]2C1	0.27
C(=C\c1ccc(C2[C@H]3CNC[C@@H]2N3Cc2cncnc2)cc1)/c1ccccc1 (stereo not given in full)	0.52
CO[C@H]1CN(C)C(=O)c2cc(NS(C)(=O)=O)ccc2OC[C@@H](C)N(C(=O)C2CCOCC2)C[C@@H]1C	0.012
CC(C)NC(=O)N1CCCCN2[C@H](CO)[C@@H](c3ccc(C#C[C@H](C)O)cc3)[C@H]2C1	0.032
CO[C@@H]1CN(C)C(=O)c2cc(NC(=O)Nc3cccc(Cl)c3)ccc2OC[C@H](C)N(C(=O)Nc2c(C)noc2C)C[C@H]1C	-0.45
Cc1cccc(-c2ccc([C@H]3[C@@H](CO)N4CCCCN(S(=O)(=O)c5cn(C)cn5)C[C@H]34)cc2)c1	-11*
C[C@@H]1CC=CC[C@H](c2ccccc2)NC(=O)[C@H](C)N(C)C(=O)c2ccccc2O1 (mixture of isomers)	0.44
Cn1cnc(S(=O)(=O)N2CCCCN3[C@H](CO)[C@H](c4ccc(C5=CCCCC5)cc4)[C@@H]3C2)c1	-0.73
CCC(=O)N1CC(=O)N2[C@@H](CO)[C@H](c3ccc(C#CC4CCCCC4)cc3)[C@@H]2C1	3.6
COc1cccc(C#Cc2ccc([C@H]3[C@@H](CO)N(C(=O)C4CCOCC4)[C@H]3C#N)cc2)c1	-5.1*
Cc1ccccc1S(=O)(=O)N1CC(=O)N2[C@H](CO)[C@H](c3ccc(C#CCC(C)C)cc3)[C@H]2C1	1.2
CC(=O)NC[C@H]1[C@H](c2ccc(-c3ccccc3F)cc2)[C@@H](CO)N1C(=O)C1CC1	0.47
C[C@@H]1CCCCO[C@@H](CN(C)C(=O)Nc2ccc3c(c2)OCO3)[C@H](C)CN([C@H](C)CO)C(=O)c2cc(NS(=O)(=O)c3ccc(F)cc3)ccc2O1	1.6
O=C1CN(S(=O)(=O)Cc2ccccc2)C[C@@H]2[C@@H](c3ccc(C#Cc4ccccc4)cc3)[C@H](CO)N12	-0.81
C[C@@H]1CN([C@H](C)CO)C(=O)c2cc(/C=C/c3ccccc3)cnc2O[C@@H]1CN(C)S(=O)(=O)c1ccccc1F	-2.1
O=C(Cc1ccccc1)N1CC(=O)N2[C@@H](CO)[C@H](c3ccc(C#CCc4ccccc4)cc3)[C@@H]2C1	-1.3
Cc1ccc(-c2ccc([C@H]3[C@@H](CO)N4C(=O)CN(C(=O)c5ccccc5)C[C@@H]34)cc2)cc1	1.3
COCC#Cc1ccc([C@H]2[C@@H](CO)N3C(=O)CN(C(=O)Nc4ccc(F)cc4)C[C@@H]23)cc1	0.74
CO[C@@H]1CN(C)C(=O)c2cc(NC(=O)Nc3cccc(Cl)c3)ccc2OC[C@@H](C)N(C(=O)Nc2c(C)noc2C)C[C@@H]1C	1.2
O=C(Nc1cc(F)ccc1F)N[C@@H]1CC[C@@H](CCn2cc(C3CCCCC3)nn2)O[C@@H]1CO	0.2
CCC(=O)N1CCCCN2[C@H](CO)[C@H](c3ccc(/C=C/c4ccccc4)cc3)[C@@H]2C1	-7.3*
O=C(C1CCCCC1)N1CC2(C1)[C@H](c1ccccc1)[C@H](CO)N2CCC(F)(F)F	-1.2
CN1C(=O)c2cc(NC(=O)c3cccc(F)c3)ccc2OC[C@H]2O[C@H](CC(=O)NCC3CCCCC3)CC[C@H]21	-3.2*!
COc1ccccc1-c1ccc([C@@H]2[C@@H](C#N)N(C(=O)C3CC3)[C@@H]2CO)cc1	-17*
C[C@H]1CN([C@@H](C)CO)C(=O)c2cccc(NC(=O)c3ccncc3)c2O[C@@H]1CN(C)Cc1ccc2c(c1)OCO2	0.33
SMILES	IDE exosite inh
COc1cccc(C(=O)Nc2ccc3c(c2)C(=O)N(C)[C@@H]2CC[C@@H](CC(=O)N[C@@H](C)c4ccccc4)O[C@H]2CO3)c1	-0.77
C[C@@H]1CN([C@@H](C)CO)C(=O)c2cc(NS(=O)(=O)c3ccc(Cl)cc3)ccc2O[C@@H](C)CCCCO[C@@H]1CN(C)C(=O)CCCN(C)C	1.7
O=C(c1cccnc1)N1CCCCN2[C@H](C1)[C@H](c1ccc(C#Cc3ccccn3)cc1)[C@@H]2CO	-5.5*
O=C(CN1CCOCC1)N1CCCCN2[C@@H](CO)[C@@H](c3ccc(/C=C/c4ccccc4)cc3)[C@@H]2C1	-10*
CS(=O)(=O)N1CC(=O)N2[C@H](CO)[C@@H](c3ccc(C#Cc4ccccc4)cc3)[C@@H]2C1	2.4
O=C(NCC[C@H]1CC[C@@H](NS(=O)(=O)c2ccc(F)cc2)[C@@H](CO)O1)c1ccc2c(c1)OCO2	1.2
C[C@H](CO)N1C[C@H](C)[C@H](CN(C)C(=O)Nc2cccc3ccccc23)OCc2cn(nn2)CCCC1=O	-0.24
COc1cccc(-c2ccc([C@H]3[C@@H](CO)N4C(=O)CN(C(=O)c5cccnc5)C[C@@H]34)cc2)c1	-1.8
CC(=O)N1CCCCN2[C@H](C1)[C@@H](c1ccc(-c3cccc(C)c3)cc1)[C@@H]2CO	-14*
COc1cccc(-c2ccc([C@H]3[C@@H](CO)N4C(=O)CN(C(=O)C5CC5)C[C@@H]34)cc2)c1	-6.5*
C[C@@H]1CN([C@H](C)CO)C(=O)CCCn2nncc2CO[C@H]1CN(C)S(=O)(=O)c1ccccc1C#N	1.3
COc1cccc(-c2ccc([C@@H]3[C@@H](C#N)N(C(=O)c4ccccn4)[C@@H]3CO)cc2)c1	-5*
CCS(=O)(=O)N(C)C[C@@H]1N[C@H](CO)[C@@H]1c1ccc(-c2ccccc2F)cc1	-0.26
